Screening results from PubChem.
Compounds with a hit are over-represented: about 4.5% of the library has one in this group of screens.
DAX1 inh-1: DAX1 (NR0B1) inhibitors on StAR promoter, primary screen, cell-based, luminescence, SF-1 (NR5A1), full-length DAX-1 | HEK293T StAR-luciferase reporter, SF-1/DAX-1 repression relief | inhibition, % at 6.8 µM | hit rate 1.1% among 370,000 | AID 652010, 2013;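 active = inhibition above the mean over all tested compounds plus 3 SD, cut at about 3.6% in these data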;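 note: 0% = DAX-1 cells with DMSO and 100% = cells lacking DAX-1 with DMSO; higher inhibition means more luminescence from relief of DAX-1 repression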
ssDAF12 agonist: S. stercoralis DAF-12 nuclear receptor activators, primary screen, cell-based, luminescence, HEK293, GRIP1 co-expression, lit1-tk-luc; Nuclear hormone receptor DAF-12 (Strongyloides stercoralis); HEK293 ssDAF-12/GRIP1 lit1-tk-luc reporter; % of 3 µM dafachronic acid response; activation, % at 6.8 µM; hit rate 1% among 370,000;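 active = activation above the mean over all tested compounds plus 3 SD, cut at about 0.9% in these data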;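 note: 0% = DMSO-only wells and 100% = 3 µM delta7-dafachronic acid wells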
DAX1 inh-2: DAX1 (NR0B1) inhibitors, primary screen, cell-based, HEK293, Gal4-DAX1, luciferase luminescence; Nuclear receptor subfamily 0 group B member 1 (Homo sapiens), P51843; HEK293 Gal4-DAX1 luciferase reporter; inhibition, % at 6.75 µM; hit rate 0.99% among 340,000;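 active = inhibition above the mean over all tested compounds plus 3 SD, cut at about 4.2% in these data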;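 note: 0% = DAX1-transfected cells with DMSO and 100% = empty-vector control cells with DMSO; inhibition shows as a rise in luminescence from relieved DAX1 repression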
Target sequence (P51843 207-470 limits assumed): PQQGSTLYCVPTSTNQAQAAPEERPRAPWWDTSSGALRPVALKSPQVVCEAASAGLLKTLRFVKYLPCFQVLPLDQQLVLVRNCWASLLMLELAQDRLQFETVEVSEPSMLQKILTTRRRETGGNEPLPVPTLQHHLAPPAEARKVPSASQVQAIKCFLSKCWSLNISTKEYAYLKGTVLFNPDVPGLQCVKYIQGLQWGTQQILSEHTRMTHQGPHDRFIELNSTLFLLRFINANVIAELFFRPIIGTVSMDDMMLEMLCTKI
hcDAF-12 act: H. contortus DAF-12 nuclear receptor activators, primary screen, cell-based, luminescence, HEK293, lit1-tk-luc reporter; hit rate 1.4% among 370,000; activation, % at 6.8 µM; AID 652067, 2013; HEK293 hcDAF-12 lit1-tk-luc reporter; 0% DMSO, 100% Δ7-dafachronic acid;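 active = activation above the mean of all tested compounds plus 3 SD, cut at about 5.5% in these data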;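 note: 100% = response to 3 µM Δ7-dafachronic acid high control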
FXN GAA850 act: FXN promoter activators, primary screen, cell-based, luciferase luminescence, HEK293 lucGAA850. activation, % at 6 µM. HEK293 lucGAA850 FXN promoter luciferase reporter, 24 h; percent of 10 µM SAHA response. hit rate 0.56% among 360,000;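 active = activation above the average of all compounds screened plus 3 SD, cutoff fixed separately per campaign, cut at about 7.5% in these data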;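 note: 0% = DMSO wells and 100% = 10 µM SAHA wells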
hgDAF-12 ag: H. glycines DAF-12 receptor agonists, primary screen, cell-based, luminescence, HEK293, GAL4 fusion, UAS-luciferase; hit rate 1.8% among 370,000; activation, % at 6.8 µM; HEK293 GAL4-hgDAF12 UAS-luciferase reporter, agonist luminescence; normalized to butyrate control;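 active = activation above a cutoff set at the mean of all screened compounds plus 3 SD, cut at about 10% in these data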;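 note: 0% = DMSO wells and 100% = sodium butyrate wells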
GAA30 FXN cntr: GAA30 FXN promoter activators, confirmation, counter-screen for GAA850 frataxin promoter activator project, cell-based, luminescence, HEK293, lucGAA30, triplicate; hit rate 66% among 1,900; activation, % at 6 µM; HEK293 lucGAA30 FXN promoter luciferase, 24 h; DMSO = 0%, 5 µM ipriflavone = 100%; shares compounds with FXN GAA850 act;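 active = mean activation above the mean of solvent-only control wells plus 3 SD, cut at about 22% in these data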;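 note: counterscreen of GAA850 promoter hits where activity marks nonselective or luminescence artifacts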
FXN GAA850 conf: FXN GAA850 promoter activators in reporter cells, confirmation, cell-based, luminescence, HEK293 lucGAA850, triplicate | shares compounds with FXN GAA850 act | HEK293 lucGAA850 FXN promoter luciferase reporter, 24 h; 100% = activation by SAHA | activation, % at 6 µM | hit rate 86% among 1,900;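 active = mean activation above a set limit taken from the primary screen, cut at about 8% in these data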;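 note: 0% = DMSO wells and 100% = 10 µM SAHA wells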
An asterisk follows results filed as active; nt = not tested or not shown.

SMILES	DAX1 inh-1	ssDAF12 agonist	DAX1 inh-2	hcDAF-12 act	FXN GAA850 act	hgDAF-12 ag	GAA30 FXN cntr	FXN GAA850 conf
CC(C)CN1C[C@@H]2CSCCS(=O)(=O)N2C1=O	-2	0	nt	0	nt	-1	nt	nt
Cc1ccc(C)c(-c2ccc(=O)n(Cc3cccc(Br)c3)n2)c1	-1	-1	-1	-1	8.3*	-3	11	6
NNc1nc2ccccc2c(=O)n1Cc1ccccc1	1	1	1	5	0	7	nt	nt
Cc1ccc(C(C)(C)NC(=O)C2CCC(=O)N(CCCN3CCOCC3)C2)cc1 (stereo unspecified)	0	-1	0	1	-1	0	nt	nt
CN(CCO)C1CN(Cc2cn(Cc3ccccc3C(F)(F)F)nn2)S(=O)(=O)C1 (stereo unspecified)	-1	-1	nt	-3	nt	2	nt	nt
CC(Nc1cc(N2CCOCC2)ccc1[N+](=O)[O-])c1ccccc1 (stereo unspecified)	0	-1	0	-4	8.8*	0	34*	15*
O=C(NNC(=S)Nc1ccccc1)c1cccs1	1	-1	3	0	8.3*	7	74*	29*
O/N=C1/C2C3C(Br)C4C5CC(C1C53)C24 (stereo unspecified)	0	-1	-1	-2	1	1	nt	nt
N#CCn1c(C2CCCCC2)nc2ccccc2c1=O	0	0	0	-1	9.3*	-3	26*	14*
CCCC[C@H]1C2CC(OC(=O)Nc3cccc(C#N)c3)C(C2)[C@H]2CCCCN21 (stereo partly specified)	0	0	nt	-2	nt	0	nt	nt
CC1CCN(c2ccc(C(=O)O)cc2NS(=O)(=O)c2cccc3cccnc23)CC1	0	-1	nt	0	nt	0	nt	nt
Cc1cc2nc(-c3ccc(NC(=O)C(C)C)cc3)oc2cc1C	3.7*	1.0*	1	5	8.5*	11*	102*	37*
O=C(C1COc2ccccc2O1)N1CCc2ccccc21 (stereo unspecified)	2	-1	1	4	8.0*	5	73*	32*
COc1cc2c3c(cccc3c1)C(=O)N(CCN1CCCC1)C2=O	-2	-1	8.7*	5	27*	-1	-29	131*
O=C(NCc1ccccc1)OC1CCC12CCC(c1ccccc1)CC2 (stereo unspecified)	nt	-1	nt	0	nt	3	nt	nt
c1cc(Nc2ncnc3sc4c(c23)CCC4)ccn1	1	-1	0	0	0	-1	nt	nt
O=[N+]([O-])c1ccccc1Nc1nc(-c2cccnc2)cs1	0	0	1	5.6*	9.1*	4	87*	26*
O=C1Nc2ccc(Br)cc2/C1=C/C(=O)c1ccc2c(c1)OCO2	0	0	1	1	11*	3	14	9.9*
FCCCOc1ccc(CN2CCN(c3ccccc3F)CC2)cc1	0	-1	-1	-2	0	-3	nt	nt
CCOC(=O)c1cnc(SCc2ccc(C)cc2)nc1N	1	0	1	1	7.8*	7	86*	27*
CC(=O)c1ccc(NC(=O)/C(=C\c2ccco2)NC(=O)c2ccco2)cc1	0	-2	-1	-2	1	1	nt	nt
CC(C)c1ccc(N(C(=O)c2csnn2)C(C(=O)NC(C)(C)C)c2ccncc2)cc1 (stereo unspecified)	1	0	2	6.3*	14*	17*	115*	32*
CC(C)CC(c1nc2ccccc2[nH]1)n1c(-c2ccccc2Br)nc2ccccc21 (stereo unspecified)	-2	-1	nt	2	nt	0	nt	nt
Nc1nc(CN2CCCCCC2)nc(Nc2ccccc2)n1	-1	0	0	-1	0	0	nt	nt
Cc1nc(NC(=O)c2ccc(Br)s2)sc1C(=O)N(C)C	2	0	2	4	8.4*	8	115*	33*
SMILES	DAX1 inh-1	ssDAF12 agonist	DAX1 inh-2	hcDAF-12 act	FXN GAA850 act	hgDAF-12 ag	GAA30 FXN cntr	FXN GAA850 conf
COc1cccc2sc3cc(NCc4ccc(C)o4)ccc3c(=O)c12	0	-1	1	1	7.7*	5	88*	34*
CN=C1S/C(=C\c2ccc(O)c(OC)c2)C(=O)N1C	1	-2	nt	1	9.9*	5	113*	35*
COc1cccc(OCCNc2cc(N3CCOCC3)ccc2[N+](=O)[O-])c1	-1	-1	0	-5	10*	1	67*	31*
CC1C(=O)N(Cc2cn(Cc3ccco3)nn2)CCS(=O)(=O)N1Cc1ccc(-c2ccc(Cl)c(Cl)c2)cc1 (stereo unspecified)	-1	-2	0	-3	0	-3	nt	nt
COc1ccc(Cl)cc1CC1(C)C(=O)Nc2ccc(S(=O)(=O)NC3CCCCC3)cc21 (stereo unspecified)	-1	-2	nt	-2	16*	-3	9	13*
CCc1csc(N2[C@H](CN(CCOC)S(=O)(=O)c3ccccc3[N+](=O)[O-])[C@H](c3ccccc3)[C@@H]2CO)n1	-1	-1	nt	-2	nt	1	nt	nt
CCOC(=O)[C@H]1[C@H]2COc3ccc(C)cc3[C@@H]2N2C(=O)c3cc(Br)ccc3NC(=O)[C@@]12C	1	-1	2	-1	-4	0	nt	nt
CCOc1ccc(-n2c(SCC(=O)Nc3ccc4c(c3)c3ccccc3n4CC)nnc2-c2cccnc2)cc1	-2	-2	nt	-3	nt	-2	nt	nt
O=C1[C@H]2[C@@H](c3ccc(F)cc3)N3C(=O)N(c4cccc(F)c4)C(=O)[C@@]3(Cc3ccccc3)[C@H]2C(=O)N1C1CCCCC1	0	-1	0	3	11*	0	28*	14*
O=C(CNS(=O)(=O)c1ccc(Cl)s1)N1CCN(c2ccccn2)CC1	-1	-2	nt	-3	nt	-2	nt	nt
COC(=O)[C@]12C=CCN1[C@@H](c1ccc(Cl)cc1)c1c(c3ccccc3n1S(=O)(=O)c1ccc(C)cc1)C2	0	0	nt	1	nt	5	nt	nt
Cc1ccc(-n2c(SCC(=O)c3ccccc3Br)nnc2-c2ccncc2)cc1	0	-1	nt	-2	nt	-1	nt	nt
